The supplement of paper PMC11732987, “Enantioselective OTUD7B fragment discovery through chemoproteomics screening and high-throughput optimisation” (Communications Chemistry, 2025)

Tests used:
Experiment in all cases: log2 ratio of Biotin-Ahx-Ub-VS probe labelling (fragment/DMSO); higher = less target engagement (more negative = stronger competition), active = hit call of the paper (q ≤ 0.05, log2 ratio ≤ -1)
Conditions in all cases: compound concentration: 200 uM; treatment time: 3 h
OTUD6B = molecular target: T1, OTUD6B (UniProt Q8N6M0)
T1 sequence (whole entry): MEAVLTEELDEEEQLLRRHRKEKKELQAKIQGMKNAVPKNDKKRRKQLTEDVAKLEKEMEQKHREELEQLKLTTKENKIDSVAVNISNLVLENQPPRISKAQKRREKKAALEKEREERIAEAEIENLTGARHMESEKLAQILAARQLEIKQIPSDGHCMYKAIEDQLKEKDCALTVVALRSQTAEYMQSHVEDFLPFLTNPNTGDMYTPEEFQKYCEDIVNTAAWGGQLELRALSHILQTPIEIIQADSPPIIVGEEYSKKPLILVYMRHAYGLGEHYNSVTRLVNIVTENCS
Procedure, shortened: (§1)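 Using Biotin-Ahx-Ub-VS at 0.5 µM final for 1 h, DUBs were labelled in HEK293T lysate (495 µg per sample) that had first been treated in triplicate with fragment at 200 µM or vehicle for 3 h. NeutrAvidin enrichment, LysC and trypsin digestion and diaPASEF LC-MS/MS followed. Spectronaut label-free quantities were global-median-normalised. Values are average log2 fragment/vehicle ratios by unpaired t-test, using proteins with ≥2 unique peptides.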

OTUD7B = molecular target: T2, OTUD7B (UniProt Q6GQQ9)
T2 sequence (whole entry): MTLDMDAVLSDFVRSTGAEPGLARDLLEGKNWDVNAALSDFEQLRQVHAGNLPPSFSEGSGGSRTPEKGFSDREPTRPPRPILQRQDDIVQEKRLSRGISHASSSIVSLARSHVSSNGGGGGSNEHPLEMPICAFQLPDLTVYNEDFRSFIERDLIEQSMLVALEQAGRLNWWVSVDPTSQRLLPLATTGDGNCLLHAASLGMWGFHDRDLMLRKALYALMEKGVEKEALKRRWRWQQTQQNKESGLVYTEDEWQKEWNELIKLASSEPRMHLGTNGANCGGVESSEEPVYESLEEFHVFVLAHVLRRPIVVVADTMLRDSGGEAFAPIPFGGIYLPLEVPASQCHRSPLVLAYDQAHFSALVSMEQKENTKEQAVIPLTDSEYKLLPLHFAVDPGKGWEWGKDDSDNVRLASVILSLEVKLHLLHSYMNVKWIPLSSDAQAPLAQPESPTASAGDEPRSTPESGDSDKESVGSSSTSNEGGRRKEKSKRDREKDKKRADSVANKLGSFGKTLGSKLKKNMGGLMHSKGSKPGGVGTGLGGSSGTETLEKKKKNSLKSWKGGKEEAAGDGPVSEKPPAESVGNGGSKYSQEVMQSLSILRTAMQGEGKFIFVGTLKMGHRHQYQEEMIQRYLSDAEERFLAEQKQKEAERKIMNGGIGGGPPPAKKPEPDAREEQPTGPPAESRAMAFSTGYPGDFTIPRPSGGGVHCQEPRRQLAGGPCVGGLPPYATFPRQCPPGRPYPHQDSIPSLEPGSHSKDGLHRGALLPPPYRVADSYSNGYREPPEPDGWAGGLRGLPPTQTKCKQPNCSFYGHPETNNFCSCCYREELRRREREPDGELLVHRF
Procedure, shortened: as §1

PRPF8 = PRPF8 (UniProt Q6P2Q9)
Procedure, shortened: as §1

PSMD7 = molecular target: T3, PSMD7 (UniProt P51665)
T3 sequence (whole entry): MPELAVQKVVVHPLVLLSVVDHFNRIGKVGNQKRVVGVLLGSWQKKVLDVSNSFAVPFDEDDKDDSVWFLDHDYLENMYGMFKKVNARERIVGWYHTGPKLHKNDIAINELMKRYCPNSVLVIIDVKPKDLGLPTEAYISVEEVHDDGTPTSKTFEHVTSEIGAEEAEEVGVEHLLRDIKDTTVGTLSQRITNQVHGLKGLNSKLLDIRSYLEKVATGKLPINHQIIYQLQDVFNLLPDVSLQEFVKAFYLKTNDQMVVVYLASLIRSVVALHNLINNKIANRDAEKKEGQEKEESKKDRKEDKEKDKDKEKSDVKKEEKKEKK
Procedure, shortened: as §1

UCHL1 = UCHL1 (UniProt P09936)
Procedure, shortened: as §1

UCHL3 = molecular target: T4, UCHL3 (UniProt P15374)
T4 sequence (whole entry): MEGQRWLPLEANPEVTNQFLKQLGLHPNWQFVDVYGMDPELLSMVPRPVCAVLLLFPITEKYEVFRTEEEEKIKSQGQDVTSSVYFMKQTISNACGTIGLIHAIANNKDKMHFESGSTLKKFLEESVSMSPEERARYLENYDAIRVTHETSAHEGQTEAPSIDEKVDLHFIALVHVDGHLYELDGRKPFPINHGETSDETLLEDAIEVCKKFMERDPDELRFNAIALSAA
Procedure, shortened: as §1

UCHL5 = molecular target: T5, UCHL5 (UniProt Q9Y5K5)
T5 sequence (whole entry): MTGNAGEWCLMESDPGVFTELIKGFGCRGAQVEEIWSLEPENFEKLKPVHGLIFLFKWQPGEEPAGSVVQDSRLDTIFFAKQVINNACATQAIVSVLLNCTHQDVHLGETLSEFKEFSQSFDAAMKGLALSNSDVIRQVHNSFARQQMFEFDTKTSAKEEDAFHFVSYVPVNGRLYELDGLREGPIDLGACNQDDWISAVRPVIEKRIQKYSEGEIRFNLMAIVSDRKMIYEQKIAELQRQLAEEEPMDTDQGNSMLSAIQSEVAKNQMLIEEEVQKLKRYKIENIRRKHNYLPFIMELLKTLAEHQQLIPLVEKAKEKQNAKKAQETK
Procedure, shortened: as §1

USP10 = USP10 (UniProt Q14694)
Procedure, shortened: as §1

USP15 = molecular target: T6, USP15 (UniProt Q9Y4E8)
T6 sequence (whole entry): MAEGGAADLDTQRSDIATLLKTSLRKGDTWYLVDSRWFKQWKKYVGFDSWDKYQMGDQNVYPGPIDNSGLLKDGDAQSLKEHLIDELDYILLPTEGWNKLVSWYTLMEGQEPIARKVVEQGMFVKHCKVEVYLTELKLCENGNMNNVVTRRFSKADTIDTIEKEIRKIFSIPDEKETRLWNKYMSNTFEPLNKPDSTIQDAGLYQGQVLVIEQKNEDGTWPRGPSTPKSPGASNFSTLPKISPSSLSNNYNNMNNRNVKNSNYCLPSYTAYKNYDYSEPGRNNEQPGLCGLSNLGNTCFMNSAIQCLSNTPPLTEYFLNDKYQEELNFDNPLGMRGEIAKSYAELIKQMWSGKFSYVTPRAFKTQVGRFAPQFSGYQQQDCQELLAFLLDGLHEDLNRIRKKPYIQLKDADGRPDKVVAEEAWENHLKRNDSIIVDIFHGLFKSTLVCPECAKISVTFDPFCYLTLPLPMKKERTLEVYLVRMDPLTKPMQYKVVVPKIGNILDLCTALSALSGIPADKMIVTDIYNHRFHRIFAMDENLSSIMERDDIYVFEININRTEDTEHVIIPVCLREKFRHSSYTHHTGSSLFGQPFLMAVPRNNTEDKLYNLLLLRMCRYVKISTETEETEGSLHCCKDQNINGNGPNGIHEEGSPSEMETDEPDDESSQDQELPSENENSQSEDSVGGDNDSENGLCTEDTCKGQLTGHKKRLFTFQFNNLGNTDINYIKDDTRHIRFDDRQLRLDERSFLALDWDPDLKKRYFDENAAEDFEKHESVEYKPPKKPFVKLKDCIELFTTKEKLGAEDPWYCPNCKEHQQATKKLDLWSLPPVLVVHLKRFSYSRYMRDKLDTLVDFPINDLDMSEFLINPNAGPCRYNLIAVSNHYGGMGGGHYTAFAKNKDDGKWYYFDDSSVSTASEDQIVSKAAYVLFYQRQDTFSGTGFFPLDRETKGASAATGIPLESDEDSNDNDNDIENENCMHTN
Procedure, shortened: as §1

Measured: log2 ratio of Biotin-Ahx-Ub-VS probe labelling

UCHL1, sequence (P09936 whole entry, looked up): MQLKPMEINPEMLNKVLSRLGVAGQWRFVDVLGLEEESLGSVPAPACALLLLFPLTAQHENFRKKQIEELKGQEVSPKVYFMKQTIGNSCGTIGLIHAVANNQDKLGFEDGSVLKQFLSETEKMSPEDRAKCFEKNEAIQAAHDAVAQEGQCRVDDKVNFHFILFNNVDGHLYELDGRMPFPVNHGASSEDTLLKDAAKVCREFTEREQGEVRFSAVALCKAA
USP10, sequence (Q14694 whole entry): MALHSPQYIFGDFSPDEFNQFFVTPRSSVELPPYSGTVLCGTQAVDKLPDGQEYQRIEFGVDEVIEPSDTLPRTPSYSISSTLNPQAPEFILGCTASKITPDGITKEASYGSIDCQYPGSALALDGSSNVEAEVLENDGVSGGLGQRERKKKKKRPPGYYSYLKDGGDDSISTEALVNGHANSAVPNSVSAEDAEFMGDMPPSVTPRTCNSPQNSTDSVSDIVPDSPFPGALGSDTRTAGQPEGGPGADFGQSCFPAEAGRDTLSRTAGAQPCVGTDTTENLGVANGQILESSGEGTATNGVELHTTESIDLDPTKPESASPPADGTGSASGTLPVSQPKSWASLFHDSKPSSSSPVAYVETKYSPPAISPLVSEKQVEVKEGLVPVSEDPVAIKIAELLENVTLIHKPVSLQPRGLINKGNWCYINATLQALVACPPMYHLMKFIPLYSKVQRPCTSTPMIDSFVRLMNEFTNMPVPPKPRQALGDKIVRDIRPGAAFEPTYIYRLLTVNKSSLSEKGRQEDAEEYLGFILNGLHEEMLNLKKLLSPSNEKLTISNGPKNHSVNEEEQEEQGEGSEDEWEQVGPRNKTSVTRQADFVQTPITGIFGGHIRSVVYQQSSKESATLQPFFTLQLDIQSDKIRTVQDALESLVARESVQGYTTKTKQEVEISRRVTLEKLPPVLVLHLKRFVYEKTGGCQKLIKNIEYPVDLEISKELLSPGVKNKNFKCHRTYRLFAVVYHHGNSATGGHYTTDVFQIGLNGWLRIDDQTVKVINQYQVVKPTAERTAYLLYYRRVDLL

CCN1C(=O)C2CN(C(=O)CCl)CCN2C1=O (centres undefined)
inactive: OTUD6B -0.0446 | OTUD7B -0.649 | PRPF8 0.0726 | PSMD7 0.0575 | UCHL3 0.629 | UCHL5 -0.0935 | USP10 -0.0852 | USP15 -0.265
active: UCHL1 -1.56
